CYP2C19 act: increases human CYP2C19 enzyme activity | activation factor at 5 µM | AID 1025 | 96,000 tested, under 10 active | recombinant CYP2C19, luciferin-H EGE luminescence; stronger effect = higher value; 0 = fully inhibited enzyme, 1 = untreated enzyme | P33261;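 active means activation factor of at least 2 at 5 µM in the primary screen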;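 further: 0 = wells with 2.5 mM tranylcypromine and 1 = vehicle-only wells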
hDAT+cocaine: human DAT dopamine uptake with cocaine, either direction. Q01959. LLC-PK1 hDAT cells, [14C]-dopamine uptake with cocaine IC80; actives deviate in either direction. B-score at 10 µM. hit rate 1.3% among 110,000. AID 449768;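 active means Z score or B-score, a plate-position-corrected score, falls beyond the plate's 99.7% confidence bounds, in either direction; inactive means both scores lie inside the 99.7% bounds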;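 further: scored against the spread of the other compound wells on the same plate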
CYP2C9 inhib: inhibitors of human CYP2C9 | CYP2C9 Supersomes, luciferin-H conversion, luminescence | hit rate 20% among 96,000 | AID 777 | inhibition, % at 5 µM;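 active means blocking of liver enzyme CYP2C9 beyond about 50% at 5 µM, limit read from the data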
CYP2C9 act: increases human cytochrome P450 2C9 activity; P11712; recombinant CYP2C9, luciferin-H conversion, luminescence; stronger effect = higher value; factor 1 = untreated enzyme, 0 = blocked; activation factor at 5 µM; hit rate 1.4% among 96,000;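 active means activation factor of 2 or more for CYP2C9 at a 5 µM dose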;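 further: 0 = sulfaphenazole-blocked wells and 1 = vehicle-only wells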
D1 allo mod: allosteric modulators of human D1 dopamine receptor; P21728; HEK293 D1, CRE-luciferase, dopamine EC30 potentiation; actives deviate in either direction; B-score at 10 µM; hit rate 5.9% among 58,000;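 active means luminescence count or its row- and column-corrected plate score outside the 99.7% band of the plate's sample wells, on either side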
Target sequence (P21728 whole entry, looked up): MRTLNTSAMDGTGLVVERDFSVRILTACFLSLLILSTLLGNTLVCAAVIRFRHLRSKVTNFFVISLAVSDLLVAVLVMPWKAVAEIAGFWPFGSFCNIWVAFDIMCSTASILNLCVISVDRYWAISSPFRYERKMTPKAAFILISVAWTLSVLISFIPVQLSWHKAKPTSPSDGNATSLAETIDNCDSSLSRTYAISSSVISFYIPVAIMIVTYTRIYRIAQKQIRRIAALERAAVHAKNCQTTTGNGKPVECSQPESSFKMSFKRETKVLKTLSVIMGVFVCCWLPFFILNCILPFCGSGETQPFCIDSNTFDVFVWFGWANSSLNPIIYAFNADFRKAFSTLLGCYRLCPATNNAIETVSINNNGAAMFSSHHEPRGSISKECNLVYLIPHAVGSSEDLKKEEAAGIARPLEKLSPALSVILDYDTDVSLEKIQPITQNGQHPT
CYP2C19 inh: human CYP2C19 inhibition. P33261. CYP2C19 Supersomes, luciferin-H EGE luminescence, 30 min. inhibition, % at 5 µM. hit rate 21% among 96,000;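 active means CYP2C19 inhibition above a set limit at 5 µM in the primary screen, cut at about 50% in these data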;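 further: plate controls were negative control wells for no effect and 2.5 mM tranylcypromine positive control for full effect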
An asterisk follows results filed as active; nt = no result given. A selection: hits, their analogues and other compounds. The true share with any hit is near 28%.

SMILES	CYP2C19 act	hDAT+cocaine	CYP2C9 inhib	CYP2C9 act	D1 allo mod	CYP2C19 inh
COc1ccc(N2CCN(C(=S)NCCc3ccccc3)CC2)cc1	nt	-0.0452	nt	nt	nt	nt
O=C(Nc1cccc(Cl)c1)c1ccncc1	0.3	0.0366	25.4	0.7	0.89	67.6*
Cn1c(-c2ccccc2O)cc2ccccc21	nt	-0.0619	nt	nt	nt	nt
Cc1nc(-c2ccc(Cl)cc2)sc1C1(C)CC(c2cccc(F)c2)=NO1 (stereo not drawn)	nt	-0.369	nt	nt	nt	nt
O=C(CN(c1ccc(Cl)c(Cl)c1)S(=O)(=O)c1ccccc1)N1CCc2ccccc2C1	0.1	-0.756	50.0*	0.5	nt	88.6*
Cc1nc(C(=O)Nc2ccc(F)cc2)nn1-c1ccc([N+](=O)[O-])cc1	1	0.568	19.6	0.8	nt	4.6
O=C(Cn1c(=O)oc2cc(S(=O)(=O)N3CCCC3)ccc21)NCc1ccc(F)cc1	0.9	-1.31	85.1*	0.1	nt	5.4
CS(=O)(=O)N1CCc2cc(S(=O)(=O)N3CCN(Cc4ccc5c(c4)OCO5)CC3)ccc21	0.9	0.984	11.5	0.9	-0.766	9.7
Brc1ccc(-c2nn3c(-c4ccncc4)nnc3s2)o1	0.3	nt	15.5	0.8	3.15	68.8*
COc1cccc(-c2noc(CCC(=O)Nc3cccnc3)n2)c1	0.6	0.156	49.7	0.5	1.58	38.5
Clc1cccc(CSc2nnc(-c3cccnc3)n2Cc2ccco2)c1	0.2	0.101	64.9*	0.4	0.0032	81.3*
N#CCCN(Cc1cccnc1)C(=O)Nc1cccc(Cl)c1	0.1	-0.928	41.7	0.6	nt	94.1*
CCOCCn1c(CCCO)nc2ccccc21	1	-0.638	-6.7	1.1	-0.141	0.2
Cc1nc(-c2ccc(Cl)cc2)sc1C1(C)CC(c2ccncc2)=NO1 (stereo not drawn)	nt	-0.843	nt	nt	nt	nt
COC(=O)CSc1nc2ccccc2nc1SCC(=O)OC	0.5	0.786	24.7	0.8	2.59	54.3*
Cn1c(=O)oc2cc(S(=O)(=O)N3CCc4ccccc4C3)ccc21	0.5	-0.908	8.5	0.9	nt	51.5*
CCNC(=O)CN(c1ccc(Cl)cc1)S(=O)(=O)c1ccccc1	0	-1.62	63.3*	0.4	nt	96.5*
CC(C)CCN1C(=O)c2ccc(C(=O)OCn3nnc4ccccc4c3=O)cc2C1=O	0.9	0.127	10.5	0.9	0.113	8.0
Clc1ccc(Nc2ncn[nH]2)cc1	0.8	0.171	10.4	0.9	nt	19.7
COCCn1c(SCc2ccc(C(=O)OC)o2)nc2ccccc2c1=O	0	-0.263	91.5*	0.1	2.39	97.5*
Cc1cc(C)n2c(SCC(=O)NCc3ccco3)nnc2n1	1.1	-0.175	-1.4	1	-0.603	-14.8
Cc1nn(-c2ccccc2)c(C)c1/C=N/NC(=O)c1cc(C(C)(C)C)[nH]n1	0.7	0.131	57.6*	0.4	nt	26.6
Cn1cnnc1SCCC(=O)Nc1ccc(Cl)cc1	nt	0.143	nt	nt	nt	nt
COc1cc(N)ccc1Cc1ccc(N)cc1OC	0.2	-0.289	-41.4	1.4	-0.402	77.9*
Cc1cc(O)c(NC(=O)c2ccco2)cc1C	1.1	0.146	0.4	1	-0.000496	-6.8
SMILES	CYP2C19 act	hDAT+cocaine	CYP2C9 inhib	CYP2C9 act	D1 allo mod	CYP2C19 inh
CCCn1c(SCC(=O)Nc2cccc(C(=O)OC)c2)nnc1-c1cccnc1	0.6	0.418	50.7*	0.5	0.0167	43.2
Cc1ccc(-c2n[nH]c(=S)n2C)cc1	0.8	-0.433	43.0	0.6	0.544	16.6
O=C(O)COc1ccc(/C=N/NC(=O)C2CCCN2S(=O)(=O)c2ccc(Cl)cc2)cc1 (stereo not drawn)	0.8	-0.437	9.0	0.9	nt	15.6
C=C(C)c1cccc(C(C)(C)NC(=O)Nc2ccc3[nH]c(=O)[nH]c3c2)c1	1	-1.66	8.7	0.9	0.638	3.6
O=C(CNc1cccc(Cl)c1)c1ccc(Cl)cc1	0.1	-1.33	14.8	0.9	nt	86.2*
C=CCn1c(CCCNC(=O)CCC)nc2ccccc21	nt	0.0445	nt	nt	-0.011	nt
CN(C)C(=O)N1CCC(C(=O)NCc2ccccc2)CC1	1	-1.24	5.7	0.9	2.45	-0.5
N#Cc1c(-n2cccc2/C=N/O)sc2c1CCCC2	0.6	0.728	-176.5	2.8*	-0.178	40.5
Nc1c(C(=O)OCC2CCCO2)c2nc3ccccc3nc2n1C1CCCC1 (stereo not drawn)	0.8	1.66	55.4*	0.4	1.84	19.9
O=C(NC1CCCC1)c1ccc(CS(=O)(=O)c2ccc(Br)cc2)o1	0.9	-0.000572	86.2*	0.1	0.523	10.5
O=C(NCCC(=O)N1CCNC1=O)OCc1ccccc1	0.8	0.138	-31.9	1.3	0.424	24.2
Cc1nc(SCc2cccc(F)c2)[nH]c(=O)c1C#N	1	0.976	74.8*	0.3	-0.59	-2.1
CC1CCc2ccccc2N1C(=O)c1cccs1 (stereo not drawn)	0.8	-7.3*	27.8	0.7	nt	21.7
CCc1c(C)c2ccc(OCC(=O)OC)cc2oc1=O	0.4	-0.47	16.9	0.8	-1.08	58.8*
CC(CCc1ccco1)NC(=O)Cn1ncc2c1-c1ccccc1OC2 (stereo not drawn)	0.2	-0.117	67.4*	0.3	-0.334	80.0*
Cc1cccn2c(=O)c3cc(C(N)=S)c(=N)n(CCCOC(C)C)c3nc12	0.1	0.587	36.2	0.6	nt	86.2*
Nc1nc2nc(-c3ccccc3)cc(=O)n2[nH]1	0.9	-1.29	1.0	1	nt	11.5
C/C(N)=C(/C#N)C(=O)COC(=O)C1Cc2ccccc2CN1S(C)(=O)=O (stereo not drawn)	0.9	0.627	17.8	0.8	-0.185	5.5
CCOC(=O)c1cnc(SC2CC(=O)N(c3cccc(OC)c3)C2=O)nc1N (stereo not drawn)	0.6	1.29	72.8*	0.3	nt	35.5
O=C(CN1CCC(C(O)(c2ccccc2)c2ccccc2)CC1)Nc1ccccc1	0.9	0.598	78.2*	0.2	nt	9.1
COCC(=O)Nc1sc2c(c1C(=O)OC)CCCC2	nt	-0.156	nt	nt	nt	nt
COCCn1nnnc1C(C(C)C)N(Cc1cccnc1)Cc1ccccc1Cl (stereo not drawn)	0	0.223	43.0	0.6	-0.245	95.3*
C=CCc1ccccc1OCC(O)CNC(C)C (stereo not drawn)	nt	-0.767	nt	nt	-1.55	nt
COc1ccc(NC(=O)CN(C)S(=O)(=O)c2ccc3c(c2)OCCO3)c2ncccc12	0.8	0.893	-88.3	1.9	2.29	20.7
Nn1cc(-c2ccccc2)nc1SCC(=O)N1CCN(S(=O)(=O)c2ccccc2)CC1	0.6	0.0409	6.8	0.9	0.585	40.7
N#Cc1c(-c2ccco2)nc(SCC(=O)Nc2ccc(S(N)(=O)=O)cc2)[nH]c1=O	1.1	nt	50.4*	0.5	nt	-8.9
CCCCNC(=O)COC(=O)c1cc(S(=O)(=O)N2CCCCCC2)ccc1OC	0.4	0.17	47.8	0.5	nt	55.4*
Cc1ccc(N2C(=O)CC2(C#N)c2ccc(OCc3ccccc3)cc2)cc1 (stereo not drawn)	0.8	0.246	61.7*	0.4	nt	18.1

Bioassay records (PubChem BioAssay)
